Screening data (PubChem BioAssay)
Compounds with a hit are over-represented: about 2.8% of the library has one in this group of screens.
PG9 Ab binder: binders of HIV-1 gp120 antibody PG9, primary screen, biochemical, TR-FRET. 360,000 tested, 0.43% active. HIV-1 gp120 / PG9 antibody interaction. inhibition, % at 6.7 µM. TR-FRET gp120-PG9 antibody binding; in the data active = inhibition above about 8.5%
PP1 inh: PP1-alpha phosphatase inhibitors, primary screen, counter-screen for PP5 inhibitor project, biochemical, fluorescence, OMFP substrate, single point. Serine/threonine-protein phosphatase PP1-alpha catalytic subunit (Homo sapiens), P62136. purified PP1alpha. inhibition, % at 6.7 µM. 320,000 tested, 0.9% active;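 active = inhibition above the mean inhibition of all tested compounds plus 3 SD, computed separately for each screening campaign, cut at about 15% in these data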
GASC-1 inh: inhibitors of GASC-1 histone demethylase, primary screen, biochemical, fluorescence, DELFIA europium. Lysine-specific demethylase 4C (Homo sapiens), Q9H3R0. 330,000 tested, 0.069% active. GST-JMJD2C(1-420) H3K9me3 demethylation. inhibition, % at 2.35 µM. AID 2099, 2009;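 active = more than half of a compound's replicate wells show inhibition beyond 50%, single wells judged on their own value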;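 note: signal counts dimethyl H3K9 product captured on neutravidin plate; 0% = median of DMSO wells and 100% = 0.3 times that DMSO median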
Target sequence (Q9H3R0 1-420 limits assumed): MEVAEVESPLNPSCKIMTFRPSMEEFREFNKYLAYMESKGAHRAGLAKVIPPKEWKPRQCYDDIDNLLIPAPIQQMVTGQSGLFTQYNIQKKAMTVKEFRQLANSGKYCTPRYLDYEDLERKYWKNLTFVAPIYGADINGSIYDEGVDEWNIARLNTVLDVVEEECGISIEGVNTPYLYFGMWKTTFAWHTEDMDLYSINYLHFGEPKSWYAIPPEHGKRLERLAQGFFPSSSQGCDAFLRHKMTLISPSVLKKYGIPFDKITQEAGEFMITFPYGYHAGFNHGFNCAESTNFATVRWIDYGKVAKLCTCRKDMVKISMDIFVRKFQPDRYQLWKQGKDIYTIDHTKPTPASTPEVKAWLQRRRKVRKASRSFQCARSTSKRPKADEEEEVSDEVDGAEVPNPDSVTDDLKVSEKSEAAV
Rev-erbA mod: modulators of Rev-erb alpha DNA binding, primary screen, biochemical, FITC-DNA, fluorescence polarization, uHTS; Nuclear receptor subfamily 1 group D member 1 (Homo sapiens), P20393; Rev-erbα–FITC-DNA binding, 90 min; activity, % at 10 µM; 370,000 tested, 0.79% active;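 active = activity above about 14%, limit read from the data; passing the limit was not always enough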;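 note: 0% = DMSO wells with 35 nM protein and 100% = DMSO wells with 750 nM protein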
KLK7 zymogen act: proKLK7 zymogen activators, primary screen, biochemical, fluorescence intensity. 370,000 tested, 0.9% active. activation, % at 7 µM. AID 652039, 2013. Kallikrein-7 (Homo sapiens), P49862. purified proKLK7, EDANS-DABCYL substrate fluorescence; 100% is mature enzyme control, 0% vehicle;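 active = activation above the mean of all tested compounds plus 3 SD, computed per campaign excluding outliers beyond control limits, cut at about 13% in these data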
Target sequence (P49862 whole entry, looked up): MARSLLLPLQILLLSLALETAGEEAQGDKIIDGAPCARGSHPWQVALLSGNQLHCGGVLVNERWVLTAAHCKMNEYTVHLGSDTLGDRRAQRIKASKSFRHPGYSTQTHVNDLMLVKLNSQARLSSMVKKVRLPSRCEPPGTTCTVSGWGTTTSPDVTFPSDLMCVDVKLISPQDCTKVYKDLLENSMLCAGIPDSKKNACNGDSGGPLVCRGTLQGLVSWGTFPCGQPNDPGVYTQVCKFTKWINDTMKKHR
PP5 inh: PP5 phosphatase inhibitors, primary screen, biochemical, fluorescence; Serine/threonine-protein phosphatase 5 (Homo sapiens), P53041; purified PP5c, OMFP substrate fluorescence; inhibition, % at 6.7 µM; 320,000 tested, 0.18% active; AID 1987, 2009;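 active = inhibition above the campaign's mean inhibition across all tested compounds plus 3 SD, cut at about 9.5% in these data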;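 note: 0% = DMSO only and 100% = 100 µM cantharidin control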
proKLK7 act conf: proKLK7 zymogen activators, confirmation, biochemical, fluorescence intensity, triplicate | shares compounds with KLK7 zymogen act | purified proKLK7, EDANS-DABCYL substrate fluorescence; scaled: vehicle 0, mature enzyme 100 | activation, % at 7 µM | 3,200 tested, 68% active;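 active = activation, as change over the incubation, above the mean of all tested compounds plus 3 SD, cut at about 13% in these data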
EDANS-DABCYL int: EDANS-DABCYL substrate optical interference, artefact control for kallikrein-7 zymogen activator project, biochemical, fluorescence intensity, high throughput; shares compounds with KLK7 zymogen act; no enzyme, 4 h; solvent 0%, active enzyme control 100%; activation, % at 7 µM; 3,200 tested, 80% active; AID 686952, 2013;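 active = activation above the all-compound mean plus 3 SD, ignoring values outside control-based bounds, cut at about 4.8% in these data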;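 note: value is the 4 h activation minus the activation read at time zero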
K7 EDANS ctr: counter-screen for kallikrein-7 activators: EDANS-DABCYL interference, dose response | 250 tested, 20% active | EDANS-DABCYL peptide fluorescence interference, no enzyme | EC50, µM | shares compounds with KLK7 zymogen act | AID 720493;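 active = compounds that raise the fluorescence signal in this interference counterscreen, with EC50 at or below 10 µM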;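 note: intact quenched peptide substrate alone read at 355 nm excitation and 520 nm emission; signal is fluorescence gain from T0 to T4 after four hours at room temperature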
* hit, by the source's call; i = inactive; ? = inconclusive; / = no result shown; ! = not confirmed by another sample.

SMILES	PG9 Ab binder	PP1 inh	GASC-1 inh	Rev-erbA mod	KLK7 zymogen act	PP5 inh	proKLK7 act conf	EDANS-DABCYL int	others
CCOC(=O)N1CCN(C(=O)COc2ccc3c(c2)C(=O)CC(C)(C)O3)CC1	1	-2	15	9	31*	1	26*	10*	K7 EDANS ctr=>70
CCOc1ccc(N(Cc2cc3ccc(C)cc3[nH]c2=O)S(=O)(=O)c2ccccc2)cc1	-2	0	-4	1	0	3	/	/
O=C(CCC(=O)OCC(=O)c1ccc(-c2ccccc2)cc1)Nc1cccc2cccnc12	0	0	3	2	0	6	/	/
Cc1cc(=O)oc2cc(OC(=O)c3ccco3)ccc12	2	/	40	-7	459*	/	729*	769*
COc1ccc(C2Nc3ccccc3C(=O)N2Cc2ccco2)cc1CN1C(=O)c2ccccc2C1=O (centres undefined)	0	5	-5	-2	30*!	3	11	5.8*
Cc1ccccc1NC(=O)CN1C(=O)CCSc2ccccc21	/	/	/	-9	0	/	/	/
CC(COc1ccc(OC(F)(F)F)cc1)CN1CCC(C(O)(c2ccccc2)c2ccccc2)CC1 (centres undefined)	/	/	/	-2	1	/	/	/
Nc1ccc2nc(C3CCCCC3)[nH]c2c1	-2	2	-3	3	0	4	/	/
COc1cccc(C2=CC(c3ccc(C)cc3)n3ncnc3N2)c1 (centres undefined)	/	1	-4	/	/	0	/	/
O=C(Oc1cc2oc(=O)c3c(c2cc1Cl)CCCC3)c1ccco1	-1	1	-2	-7	55*	-3	397*	406*
O=C(COC(=O)c1ccccc1NCCO)NCCc1ccccc1	1	-3	-4	3	19*	-3	16*	22*
FC(F)(F)c1nc2nc(Cl)c(Cl)nc2n1CCCN1CCOCC1	-2	/	/	5	25*	/	2	2
Cc1nc2nc(-c3ccc(F)cc3)cn2nc1C	0	-2	-5	-3	67*	2	69*	59*
Cc1cccc(-n2c(SCC(=O)N3CCCC3)nc3n[nH]c(C)c3c2=N)c1	-2	0	0	-2	30*	-3	70*	43*	K7 EDANS ctr=i
COC(=O)c1cc(-c2ccc(OC)cc2)nc2nc(SC)[nH]c(=O)c12	-1	3	-6	-5	25*	0	21*	17*	K7 EDANS ctr=>70
CCOC(=O)NN1C(=O)c2ccccc2NC1c1ccccc1 (centres undefined)	-1	-6	0	2	20*	-1	21*	24*
COc1ccc(OC)c(/C=N/NC(=O)c2cc[n+](CC(=O)c3ccccc3)cc2)c1	-2	2	4	-2	31*	3	63*	65*
Cc1cccn2c(=O)c3cc(C(=O)NCc4cccnc4)c(=N)n(CC4CCCO4)c3nc12 (centres undefined)	2	1	6	-2	111*	1	10	33*
CCN1C(=O)N[C@H]2C[C@@H](c3ccccc3)[C@@H](C)[C@@H](C(=O)N3CCCC3)C[C@H]21	1	/	/	5	-1	/	/	/
COc1cc(NC(=O)C2CCCN(S(=O)(=O)c3ccc(C)c(C)c3)C2)cc(OC)c1 (centres undefined)	/	/	/	-6	0	/	/	/
Cc1cc(=O)oc2c3c(cc(OCC(=O)NCC4CCC(C(=O)O)CC4)c12)OC(C)(C)CC3 (centres undefined)	-1	-5	?	-3	40*	7	76*	77*
O=C(Oc1ccc2ccccc2c1)c1ccco1	0	0	11	1	1	3	/	/
COCCCn1c(C(=O)N2CCOCC2)cc2c(=O)n3ccccc3nc21	3	0	7	-3	47*	-1	72*	80*
CN(C)[C@H]1CCN(c2ccc3c(c2)OCCCN(C2CC2)S3(=O)=O)C1	/	/	/	1	0	/	/	/
Cc1cccn2c(=O)c3cc(C(=O)N(C)C)n(C)c3nc12	1	0	-4	3	26*	2	27*	29*
SMILES	PG9 Ab binder	PP1 inh	GASC-1 inh	Rev-erbA mod	KLK7 zymogen act	PP5 inh	proKLK7 act conf	EDANS-DABCYL int	others
COc1ccc(OC)c(/C=C/C(=O)OCC(=O)NCc2ccccc2)c1	0	/	7	-5	15*	/	4	8.3*
CCOC(=O)N1CC=C2C(C#N)=C(N)C(C#N)(C#N)[C@H](c3ccsc3)[C@H]2C1	-1	6	11	0	8	0	/	/
CC(=O)Nc1ccc2c(COC(=O)[C@H](C)N3C(=O)C4CCCCC4C3=O)cc(=O)oc2c1 (some centres undefined)	1	2	-2	2	24*	0	4	4.7*
O=C(O)CCC(=O)N1N=C(c2ccccc2)CC1c1ccc(Br)cc1 (centres undefined)	1	-4	12	3	0	0	/	/
CC(C)(C)C(=O)N1CCC[C@]2(CC[C@H](CCC#N)O2)C1	/	/	/	2	-1	/	/	/
COc1ccccc1CNC(=O)COc1cc2c(c3oc(=O)cc(C)c13)CCC(C)(C)O2	0	-4	?	-1	-17	4	/	/
Cc1ccc(-n2c(SCC(=O)N/N=C/c3c(C)nn(-c4ccccc4)c3C)nc3ccccc3c2=O)cc1	-2	1	-11	-1	0	1	/	/
CCOC(=O)c1cn(C2CC2)c2c(F)c(NCCCN(C)C)c(F)cc2c1=O	2	-1	-6	-2	20*	-1	11	12*
COc1cc(OC)c(N(C)S(=O)(=O)c2cccc(C(=O)OCC(=O)N3CCOCC3)c2)cc1Cl	0	/	-4	3	1	/	/	/
COc1cccc(NC(=O)NNC(=O)CCc2ccc(O)c(O)c2)c1	-2	/	-3	1	19*	/	13*	16*
CCOc1ccccc1Oc1coc2cc(OC(=O)c3ccco3)ccc2c1=O	0	-1	-2	2	96*	-1	264*	235*
CCOc1ccc(C2C(C(=O)OC)=CN(CCOC)C=C2C(=O)OC)cc1	0	-3	-2	-2	26*	2	-4	-2
